Measurements taken from PubChem BioAssay (Tox21).
Records with an inconclusive call do not appear. The source made the active and inactive calls. Unless noted, the call rests on the fitted dose curve; in most records, active means well fitted curve in the direction sought with a large enough effect in the repeat runs; inconclusive means weak or mixed curves; inactive means no such curve, though single readings can be large; an effect the other way counts as inactive or inconclusive.

Assays:
[1] = qHTS assay to identify small molecule agonists of the peroxisome proliferator-activated receptor delta (PPARd) signaling pathway - cell viability counter screen (AID 743211); further: nearly all actives have a fitted effect of over 55% in size
Procedure, shortened: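 PPARd-bla HEK293H cells (3000/well) were pre-incubated 5 h at 37 C, then exposed to compound for 17 h at 37 C. After 2 h with LiveBLAzer substrate, CellTiter-Glo was added to the same wells; luminescence read after 30 min at room temperature.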

[2] = target: Peroxisome proliferator-activated receptor delta (Homo sapiens) (UniProt Q03181); assay: qHTS assay to identify small molecule agonists of the peroxisome proliferator-activated receptor delta (PPARd) signaling pathway (AID 743212; calls by dose curve)
Chain of Peroxisome proliferator-activated receptor delta (Homo sapiens) (Q03181 whole entry, looked up): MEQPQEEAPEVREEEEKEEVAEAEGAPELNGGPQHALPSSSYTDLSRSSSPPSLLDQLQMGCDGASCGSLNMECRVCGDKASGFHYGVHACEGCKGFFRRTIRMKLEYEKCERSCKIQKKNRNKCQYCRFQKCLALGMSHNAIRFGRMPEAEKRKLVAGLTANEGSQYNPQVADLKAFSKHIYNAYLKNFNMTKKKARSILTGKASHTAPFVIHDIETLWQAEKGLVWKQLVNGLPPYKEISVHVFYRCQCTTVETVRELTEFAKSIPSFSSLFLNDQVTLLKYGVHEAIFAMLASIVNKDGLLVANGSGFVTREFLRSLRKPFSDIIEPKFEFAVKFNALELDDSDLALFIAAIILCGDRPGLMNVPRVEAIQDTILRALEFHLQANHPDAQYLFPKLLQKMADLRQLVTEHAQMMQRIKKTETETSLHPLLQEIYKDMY
Procedure, shortened: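 Read-out: beta-lactamase FRET fluorescence after 2 h room-temperature incubation with LiveBLAzer B/G substrate. Cells were HEK293H carrying a UAS-bla reporter for PPARd, treated at 37 C with DMSO-dissolved compounds.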

[3] = qHTS assay to identify small molecule antagonists of the peroxisome proliferator-activated receptor delta (PPARd) signaling pathway - cell viability counter screen (AID 743213); further: nearly all actives have a fitted effect of over 50% in size
Procedure, shortened: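 PPARd-bla HEK293H cells were treated with compounds plus agonist L165041 (300 nM final) for 17 h at 37 C. Viability was then read in the same wells by CellTiter-Glo luminescence after 30 min at room temperature.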

[4] = target: Peroxisome proliferator-activated receptor delta (Homo sapiens) (UniProt Q03181); assay: qHTS assay to identify small molecule antagonists of the peroxisome proliferator-activated receptor delta (PPARd) signaling pathway (AID 743215; active means well fitted inhibition curve with a large enough effect in the signal ratio in the repeat runs, not every such curve was filed as active; the % refers to the signal ratio;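 further: cells stimulated with agonist L165041 at 300 nM final during compound exposure; series mostly up to about 62 µM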)
Procedure, shortened: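 Agonist L165041 (300 nM final) added with compound to PPARd-bla HEK293H UAS-bla reporter cells; 17 h incubation at 37 C. Read-out: LiveBLAzer FRET substrate, 2 h at room temperature, fluorescence intensity.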

[5] = qHTS assay to identify small molecule agonists of the farnesoid-X-receptor (FXR) signaling pathway - cell viability counter screen (AID 743218); further: nearly all actives have a fitted effect of over 45% in size
Procedure, shortened: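 Viability counter screen in the same wells: CellTiter-Glo luminescence, 30 min room-temperature incubation, measured after the beta-lactamase read. Cells were GeneBLAzer FXR-UAS-bla HEK 293T, compound-treated 16 h at 37C.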

[6] = qHTS assay to identify small molecule antagonists of the farnesoid-X-receptor (FXR) signaling pathway - cell viability counter screen (AID 743221; active means well fitted cell-killing curve with a large enough effect in the repeat runs, not every such curve was filed as active; further: nearly all actives have a fitted effect of over 50% in size)
Procedure, shortened: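 GeneBLAzer FXR-UAS-bla HEK 293T cells, compound plus chenodeoxycholic acid (50 uM final), 16 h at 37 C. CellTiter-Glo added to the same wells after the beta-lactamase read; luminescence read after 30 min at room temperature as viability.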

[7] = target: Vitamin D3 receptor (Homo sapiens) (UniProt P11473); assay: qHTS assay to identify small molecule agonists of the vitamin D receptor (VDR) signaling pathway (AID 743222; calls by dose curve)
Chain of Vitamin D3 receptor (Homo sapiens) (P11473 whole entry, looked up): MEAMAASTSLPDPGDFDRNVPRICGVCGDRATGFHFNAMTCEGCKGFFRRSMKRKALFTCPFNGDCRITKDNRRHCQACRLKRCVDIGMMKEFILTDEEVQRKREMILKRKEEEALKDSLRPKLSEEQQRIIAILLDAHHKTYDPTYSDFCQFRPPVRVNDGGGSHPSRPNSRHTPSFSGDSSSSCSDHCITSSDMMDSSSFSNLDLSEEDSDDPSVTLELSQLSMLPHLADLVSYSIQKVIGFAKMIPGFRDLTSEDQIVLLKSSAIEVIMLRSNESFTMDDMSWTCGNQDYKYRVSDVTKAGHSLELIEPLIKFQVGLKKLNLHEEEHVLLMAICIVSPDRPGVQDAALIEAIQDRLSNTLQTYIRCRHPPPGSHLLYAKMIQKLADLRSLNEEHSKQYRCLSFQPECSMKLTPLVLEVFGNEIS
Procedure, shortened: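 Agonist mode, beta-lactamase reporter: fluorescence from LiveBLAzer B/G FRET substrate (2 h, room temperature) read after 16 h compound treatment at 37 C of VDR-bla cells, which were pre-incubated 4 h after seeding.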

[8] = qHTS assay to identify small molecule antagonists of the vitamin D receptor (VDR) signaling pathway - cell viability counter screen (AID 743225); further: nearly all actives have a fitted effect of over 50% in size
Procedure, shortened: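 VDR-UAS-bla HEK 293T cells were plated and incubated 4 h at 37C, then dosed with compound plus 3 nM (final) 1-alpha,25-dihydroxyvitamin D3 for 16 h. After the 2 h beta-lactamase read, viability in the same wells was read as CellTiter-Glo luminescence after 30 min at room temperature.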

[9] = qHTS assay to identify small molecule agonists of the NFkB signaling pathway (AID 1159509; active means well fitted curve in the direction sought with a large enough effect in the signal ratio in the repeat runs, not every such curve was filed as active; the % refers to the signal ratio; further: series mostly up to about 61 µM)
Procedure, shortened: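 Beta-lactamase reporter assay run in quantitative high-throughput format on an NF-kB-responsive ME-180 line, with 5 hr compound treatment and a FRET-based blue/green fluorescence readout.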

[10] = qHTS assay to identify small molecule agonists of the NFkB signaling pathway - cell viability counter screen (AID 1159515; calls by dose curve; further: series mostly up to about 61 µM; nearly all actives have a fitted effect of over 55% in size)
Procedure, shortened: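 Read by CellTiter-Glo luminescence (30 min, room temperature) in the wells also used for the beta-lactamase FRET read. ME-180 NFkB-bla cells at 2,000 per well were plated overnight, then exposed to compound for 5 hr at 37 C.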

[11] = qHTS assay to identify small molecule agonists of the endoplasmic reticulum stress response signaling pathway (AID 1159516; active means well fitted activation curve with a large enough effect in the signal ratio in the repeat runs, not every such curve was filed as active; the % refers to the signal ratio)
Procedure, shortened: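 Ratiometric FRET readout (405 nm excitation; 460 and 530 nm emission) of a beta-lactamase gene driven by the ER stress response element, after 2 hr substrate loading. HeLa ESRE-bla cells were seeded overnight and treated with compounds for only 5 hr at 37 C.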

[12] = qHTS assay to identify small molecule agonists of the endoplasmic reticulum stress response signaling pathway - cell viability counter screen (AID 1159517; calls by dose curve; further: series mostly up to about 61 µM; nearly all actives have a fitted effect of over 50% in size)
Procedure, shortened: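 Steps: seed 1,500 ESRE-bla HeLa cells per well; incubate overnight at 37 C, 5% CO2; add compounds in DMSO for 5 hr; run FRET substrate 2 hr RT; add CellTiter-Glo, wait 30 min, read luminescence.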

[13] = target: Nuclear receptor ROR-gamma (Homo sapiens) (UniProt P51449); assay: qHTS assay to identify small molecule antagonists of the retinoid-related orphan receptor gamma (ROR-gamma) signaling pathway (AID 1159521)
Procedure, shortened: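 Tet-on ROR-gamma CHO cells with ROR response element-luciferase reporter; compounds added 2 hr before 1 uM doxycycline induction, then 16 hr at 37 C. Antagonism scored as decreased ONE-Glo luminescence.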

[14] = qHTS assay to identify small molecule agonists of the AP-1 signaling pathway - cell viability counter screen (AID 1159525; calls by dose curve; further: nearly all actives have a fitted effect of over 55% in size)
Procedure, shortened: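 Same-well cytotoxicity counter screen of the Tox21 10K library in ME-180 cells. The readout is ATP-dependent luminescence after 5 h compound treatment. Data are normalised to DMSO and tetra n-octyl ammonium bromide controls.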

[15] = qHTS assay to identify small molecule agonists of the AP-1 signaling pathway (AID 1159526; calls by dose curve)
[16] = target: Vitamin D3 receptor (Homo sapiens) (UniProt P11473); assay: qHTS assay to identify small molecule antagonists of the vitamin D receptor (VDR) signaling pathway (AID 743223; active means well fitted inhibition curve with a large enough effect in the signal ratio in the repeat runs, not every such curve was filed as active; the % refers to the signal ratio)
Procedure, shortened: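 VDR-bla cells were treated with compound plus 3 nM final 1alpha,25-dihydroxyvitamin D3 for 16 h at 37C. Beta-lactamase reporter read by B/G FRET substrate fluorescence after 2 h at room temperature. qHTS format.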

[17] = target: Bile acid receptor (Homo sapiens) (UniProt Q96RI1); assay: qHTS assay to identify small molecule antagonists of the farnesoid-X-receptor (FXR) signaling pathway (AID 743217; active means well fitted inhibition curve with a large enough effect in the signal ratio in the repeat runs, not every such curve was filed as active; the % refers to the signal ratio)
Chain of Bile acid receptor (Homo sapiens) (Q96RI1 whole entry, looked up): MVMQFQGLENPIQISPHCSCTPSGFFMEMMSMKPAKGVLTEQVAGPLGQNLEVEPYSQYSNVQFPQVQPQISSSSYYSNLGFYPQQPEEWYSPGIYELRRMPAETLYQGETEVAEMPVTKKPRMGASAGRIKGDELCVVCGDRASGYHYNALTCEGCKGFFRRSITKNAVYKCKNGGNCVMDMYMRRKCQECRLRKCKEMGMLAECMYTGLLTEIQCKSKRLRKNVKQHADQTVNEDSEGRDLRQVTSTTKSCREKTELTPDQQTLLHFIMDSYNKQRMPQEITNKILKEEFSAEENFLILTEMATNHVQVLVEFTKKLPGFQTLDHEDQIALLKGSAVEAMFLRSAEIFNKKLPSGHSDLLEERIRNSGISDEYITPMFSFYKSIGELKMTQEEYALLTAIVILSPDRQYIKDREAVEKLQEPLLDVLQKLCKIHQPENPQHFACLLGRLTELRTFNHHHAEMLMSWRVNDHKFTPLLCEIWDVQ
Procedure, shortened: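 Antagonist mode: chenodeoxycholic acid at 50 uM final stimulates a UAS-driven beta-lactamase reporter in HEK 293T FXR-bla cells during 16 h, 37C compound exposure. Read-out is FRET substrate fluorescence after 2 h at room temperature.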

[18] = target: Bile acid receptor (Homo sapiens) (UniProt Q96RI1); assay: qHTS assay to identify small molecule agonists of the farnesoid-X-receptor (FXR) signaling pathway (AID 743220; active means well fitted activation curve with a large enough effect in the signal ratio in the repeat runs, not every such curve was filed as active; the % refers to the signal ratio)
Procedure, shortened: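 FXR-UAS-bla HEK 293T cells carrying a UAS-driven beta-lactamase reporter were plated for 5 h at 37C/5% CO2, then exposed to DMSO-dissolved Tox21 10K compounds for 16 h at 37C. A LiveBLAzer B/G FRET substrate was loaded for 2 h at room temperature before fluorescence reading.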

[19] = qHTS assay to identify small molecule agonists of the vitamin D receptor (VDR) signaling pathway - cell viability counter screen (AID 743224)
Procedure, shortened: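 Counter screen run in the same wells as the VDR-bla reporter assay: CellTiter-Glo luminescence, 30 min at room temperature, after 16 h compound treatment at 37C of cells pre-plated for 4 h.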

[20] = qHTS assay to identify small molecule antagonists of the retinoid-related orphan receptor gamma (ROR-gamma) signaling pathway - cell viability counter screen (AID 1159520); further: nearly all actives have a fitted effect of over 50% in size
Procedure, shortened: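 Tet-on ROR gamma CHO cells were given compounds for 2 hr, then doxycycline hyclate at 1 uM final, and incubated 16 hr at 37 C. Viability was measured as ATP content by CellTiter-Glo luminescence.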

Measured: Potency

CC(C)N1C(=O)c2ccccc2NS1(=O)=O
not listed: [16] | [17] | [18] | [19] | [20]
inactive: all other assays above

[N-]=[N+]=[N-]
not listed: [17] | [18] | [19] | [20]
inactive: all other assays above

CC(Br)C(=O)O (stereo not given)
not listed: [17] | [18] | [19] | [20]
inactive: all other assays above

Clc1ccccc1Cl
not listed: [11]
inactive: all other assays above

CCCCCCCCCCCC#N
not listed: [12] | [19]
inactive: all other assays above

CCCN(CCC)N=O
not listed: [12] | [17] | [18] | [19]
inactive: all other assays above

CON(C)C(=O)Nc1ccc(Cl)c(Cl)c1
not listed: [3] | [12] | [17] | [18] | [20]
inactive: all other assays above

O=c1ccc(=O)[nH][nH]1
not listed: [2] | [4] | [12] | [20]
inactive: all other assays above

ClCCBr
not listed: [7] | [12] | [16] | [17] | [18] | [20]
inactive: all other assays above

O=C(NC(=O)c1c(F)cccc1F)Nc1cc(Cl)c(OC(F)(F)C(F)C(F)(F)F)cc1Cl (stereo not given)
not listed: [2] | [4] | [12] | [14] | [15]
inactive: all other assays above

c1cc2c3c(cccc3c1)CC2
not listed: [7] | [12] | [16] | [17] | [18] | [19]
inactive: all other assays above

COP(N)(=O)SC (stereo not given)
not listed: [11]
inactive: all other assays above

CC(Oc1ccc(Cl)cc1Cl)C(=O)O (stereo not given)
not listed: [2] | [4] | [20]
inactive: all other assays above

c1ccc2c(c1)oc1ccccc12
not listed: [12] | [13] | [17] | [18] | [19] | [20]
inactive: all other assays above

c1ccc2c(c1)Oc1ccccc1O2
not listed: [2] | [4] | [12] | [16] | [20]
inactive: all other assays above

CC(C)(C)OOC(=O)c1ccccc1
not listed: [12] | [17] | [18] | [19] | [20]
inactive: all other assays above

O=C(O)c1ccccn1
not listed: [2] | [4] | [7] | [12] | [16] | [17] | [18]
inactive: all other assays above

CCc1cccc(C)c1N(C(=O)CCl)C(C)COC (stereo not given)
not listed: [2] | [4] | [13] | [17] | [18] | [19] | [20]
inactive: all other assays above
